Measurements from the supplement of paper PMC6555819.

Legend:
Assay in all cases: PBM binding z-score (relative to random genomic background probes); higher = stronger binding; sequences stand for … in GC…GCGATTGACAGCGTAGAATGAAGG
[1] = test system: PPARg:RXRa DBDmut IVT, anti-RXR (DBD mutation: RXRa K156A/R161A, NR concentration 270 nM, RXRa partner concentration 90 nM)
Summary of the method: (§1)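 Probes were double-stranded and carried 34-nt variable regions with direct-repeat seeds, single-nucleotide variants, half-site ablations and random human genomic background sequences, printed on custom Agilent 4×180K protein-binding microarrays. Arrays were incubated 1 h with ligand-free nuclear receptor dimers in PBS pH 7.4, 2% milk, 0.02% Triton X-100, 1 mM DTT, 0.2 mg/mL BSA and 0.4 mg/ml salmon testes DNA. Antibodies against each partner (one per run) detected binding, and scanned fluorescence was regression-normalized. Binding z-scores use the random background probes as reference.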

[2] = test system: PPARg:RXRa IVT, anti-PPARg (NR concentration 270 nM, RXRa partner concentration 90 nM)
Summary of the method: as §1

[3] = test system: PPARg DBDmut:RXRa IVT, anti-PPARg (DBD mutation: PPARg1 K132A/R137A, NR concentration 270 nM, RXRa partner concentration 90 nM)
Summary of the method: as §1

[4] = test system: PPARg DBDmut IVT, anti-PPARg (DBD mutation: PPARg1 K132A/R137A, NR concentration 270 nM)
Summary of the method: as §1

[5] = test system: PPARg homodimer (NR concentration 180 nM)
Summary of the method: as §1

[6] = test system: PXR:RXRa (NR concentration 270 nM, RXRa partner concentration 90 nM)
Summary of the method: as §1

[7] = test system: PXR homodimer (NR concentration 270 nM)
Summary of the method: as §1

[8] = test system: RARa:RXR (NR concentration 270 nM, RXRa partner concentration 90 nM)
Summary of the method: as §1

[9] = test system: RARa homodimer (NR concentration 270 nM)
Summary of the method: as §1

[10] = test system: RARb:RXRa (NR concentration 270 nM, RXRa partner concentration 90 nM)
Summary of the method: as §1

[11] = test system: RARb homodimer (NR concentration 270 nM)
Summary of the method: as §1

[12] = test system: RARg:RXRa (NR concentration 270 nM, RXRa partner concentration 90 nM)
Summary of the method: as §1

[13] = test system: RARg homodimer (NR concentration 270 nM)
Summary of the method: as §1

[14] = test system: RXRa DBDmut IVT, anti-RXR (DBD mutation: RXRa K156A/R161A, NR concentration 90 nM)
Summary of the method: as §1

[15] = test system: RXRa homodimer (NR concentration 180 nM)
Summary of the method: as §1

[16] = test system: THRa:RXRa (NR concentration 90 nM, RXRa partner concentration 90 nM)
Summary of the method: as §1

[17] = test system: THRa homodimer (NR concentration 90 nM)
Summary of the method: as §1

[18] = test system: VDR homodimer (NR concentration 270 nM)
Summary of the method: as §1

| Sequence | PBM binding z-score [1] | PBM binding z-score [2] | PBM binding z-score [3] | PBM binding z-score [4] | PBM binding z-score [5] | PBM binding z-score [6] | PBM binding z-score [7] | PBM binding z-score [8] | PBM binding z-score [9] | PBM binding z-score [10] | PBM binding z-score [11] | PBM binding z-score [12] | PBM binding z-score [13] | PBM binding z-score [14] | PBM binding z-score [15] | PBM binding z-score [16] | PBM binding z-score [17] | PBM binding z-score [18] |
| --- | --- | --- | --- | --- | --- | --- | --- | --- | --- | --- | --- | --- | --- | --- | --- | --- | --- | --- |
| GCGACTGTGGCATCAGCAGGTTACCATAACTTAA | 0.287 | 0.27 | -0.703 | -1.08 | -0.566 | -0.281 | -0.227 | 0.0331 | -0.798 | 0.00959 | 0.205 | -0.1 | -0.291 | -0.209 | 0.187 | 0.277 | 0.0891 | -0.501 |
| CCAGACAGGTGAGTAGGTAACTCAGCCTCGATTA | 2.01 | 1.66 | -0.259 | -0.369 | 1.08 | -0.277 | -0.0681 | 0.388 | 0.546 | 0.279 | 0.326 | 0.196 | 0.224 | 0.331 | 0.246 | 0.0417 | 0.159 | -0.162 |
| TGGATGAGGTTAAAGATCAGGGAACGTGGCGTCG | 0.289 | 1.92 | 1.51 | 0.255 | 1.99 | 2.71 | 1.07 | 3.96 | 0.62 | 2.37 | 1.38 | 2.75 | 1.59 | 1.46 | 4.05 | 2.88 | 1.11 | 1.42 |
| TCTAGCAGGCCAGAGGTTCACTCAAGAGGTACGG | 0.614 | -0.232 | -1.08 | -0.88 | -0.59 | 0.274 | -0.691 | 0.324 | -0.904 | 0.468 | 0.483 | 0.466 | 0.306 | 0.415 | 0.756 | 0.0642 | -0.939 | 1.54 |
| ATCTCTAGGTAAGACTCAGCTCAGTGAAGAACGC | 1.68 | 1.02 | 0.287 | 1.14 | 0.51 | -0.0635 | 0.232 | -0.0237 | 0.868 | -0.0169 | 0.128 | -0.176 | 0.0732 | 0.0476 | -0.204 | 0.124 | 0.524 | 0.3 |
| CAAACTAGGTCAAAGGTCAAAGGCGAGCCAACCA | 8.87 | 9.3 | 4.87 | 2.24 | 4.33 | 6.93 | 1.55 | 9.2 | 2.6 | 5.86 | 5.32 | 9.06 | 7.75 | 3.02 | 10.4 | 4.91 | 1.64 | 3 |
| CAAACTAGCTCACAGAGGTCAAAGTCCGTGCGTA | 0.877 | 2.03 | 0.153 | 0.182 | 4.66 | 5.9 | 3.09 | 6.47 | 2.88 | 3.87 | 4.34 | 5.3 | 4.81 | 1.5 | 6.31 | 3.53 | 1.27 | 3.71 |
